Test results taken from publication PMC7862700, “An all-to-all approach to the identification of sequence-specific readers for epigenetic DNA modifications on cytosine”.

Columns and labels:
Test in all cases: DAPPL (digital affinity profiling via proximity ligation, sequencing); 10 mM Tris-HCl pH 7.5, 50 mM NaCl, 1 mM DTT, 4% glycerol, room temperature, 30 min; GST-TFs on glutathione beads, 16-mer random dsDNA library, 0.1% formaldehyde crosslink after washing; high values mean tight binding
FEV = target: T1, FEV (Homo sapiens, UniProt Q99581 1-238); conditions: protein: recombinant; tags: N-terminal GST; dsDNA, one strand shown
T1 sequence: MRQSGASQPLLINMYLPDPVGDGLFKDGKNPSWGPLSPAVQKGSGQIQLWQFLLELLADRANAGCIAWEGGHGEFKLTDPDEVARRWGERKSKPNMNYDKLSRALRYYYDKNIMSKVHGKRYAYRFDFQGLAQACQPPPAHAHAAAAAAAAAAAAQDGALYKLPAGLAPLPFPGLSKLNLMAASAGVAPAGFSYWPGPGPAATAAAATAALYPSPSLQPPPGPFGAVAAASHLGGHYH
Method in brief: (§1)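 Pools of DNA-barcoded human transcription factors, expressed in yeast as GST fusions on glutathione beads and combined with a tag-only sample, were incubated with 200 nmole of a 16-mer random double-stranded DNA library. Incubation took 30 min at room temperature in Tris/NaCl/DTT/glycerol buffer and was followed by washing, 0.1% formaldehyde crosslinking, proximity ligation (BsaI/T4 ligase, 1 h, 37 °C), PCR amplification and sequencing on an Illumina NextSeq500. Binding signal is the ratio of a hexamer's read frequency for a factor to its frequency for the tag-only sample.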

ETV5 = ETV5 (Homo sapiens, UniProt P41161 1-510); conditions: protein: recombinant; tags: N-terminal GST; dsDNA, one strand shown
ETV5, sequence (P41161 whole entry): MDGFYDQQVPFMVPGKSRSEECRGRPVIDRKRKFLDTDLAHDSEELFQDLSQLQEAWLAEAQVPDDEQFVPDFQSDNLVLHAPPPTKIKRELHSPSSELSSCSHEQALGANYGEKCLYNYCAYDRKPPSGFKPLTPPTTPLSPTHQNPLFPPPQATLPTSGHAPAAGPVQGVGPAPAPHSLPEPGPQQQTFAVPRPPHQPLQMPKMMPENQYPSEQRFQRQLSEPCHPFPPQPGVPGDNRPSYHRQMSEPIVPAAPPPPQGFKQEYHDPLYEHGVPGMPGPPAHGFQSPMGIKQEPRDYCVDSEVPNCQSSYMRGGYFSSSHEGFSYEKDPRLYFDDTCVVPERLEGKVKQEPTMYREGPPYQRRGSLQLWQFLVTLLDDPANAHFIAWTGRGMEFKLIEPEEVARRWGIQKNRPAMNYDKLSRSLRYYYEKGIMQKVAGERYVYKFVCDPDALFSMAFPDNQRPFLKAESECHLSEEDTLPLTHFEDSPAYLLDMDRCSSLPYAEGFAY
Method in brief: as §1

HSF1 = HSF1 (Homo sapiens, UniProt Q00613 1-529); conditions: protein: recombinant; tags: N-terminal GST; chain copies: 3; dsDNA, one strand shown
HSF1, sequence (Q00613 whole entry): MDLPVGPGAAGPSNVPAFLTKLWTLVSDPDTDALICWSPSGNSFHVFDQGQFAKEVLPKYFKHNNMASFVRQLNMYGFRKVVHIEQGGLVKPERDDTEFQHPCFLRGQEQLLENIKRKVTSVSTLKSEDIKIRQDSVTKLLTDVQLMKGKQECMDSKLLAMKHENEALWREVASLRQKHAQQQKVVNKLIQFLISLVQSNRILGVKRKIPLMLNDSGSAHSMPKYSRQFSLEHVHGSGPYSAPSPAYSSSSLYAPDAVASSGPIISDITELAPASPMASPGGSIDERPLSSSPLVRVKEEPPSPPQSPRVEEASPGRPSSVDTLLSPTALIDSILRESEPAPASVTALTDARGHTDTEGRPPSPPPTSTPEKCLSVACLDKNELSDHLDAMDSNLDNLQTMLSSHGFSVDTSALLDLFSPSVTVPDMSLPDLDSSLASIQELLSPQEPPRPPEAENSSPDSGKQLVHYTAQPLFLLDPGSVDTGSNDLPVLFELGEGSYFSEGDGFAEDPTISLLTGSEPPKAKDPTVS
Method in brief: as §1

SPIC = target: T2, SPIC (Homo sapiens, UniProt Q8N5J4 1-248); conditions: protein: recombinant; tags: N-terminal GST; dsDNA, one strand shown
T2 sequence: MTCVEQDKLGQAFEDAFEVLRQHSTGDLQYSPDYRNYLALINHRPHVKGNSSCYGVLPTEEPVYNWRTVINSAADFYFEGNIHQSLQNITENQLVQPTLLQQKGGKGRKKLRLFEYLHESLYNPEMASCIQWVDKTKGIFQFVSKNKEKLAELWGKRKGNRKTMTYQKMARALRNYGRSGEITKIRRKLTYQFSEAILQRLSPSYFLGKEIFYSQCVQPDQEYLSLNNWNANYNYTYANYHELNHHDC
Method in brief: as §1

ELF4 = ELF4 (Homo sapiens, UniProt Q99607 1-663); conditions: protein: recombinant; tags: N-terminal GST; dsDNA, one strand shown
ELF4, sequence (Q99607 whole entry): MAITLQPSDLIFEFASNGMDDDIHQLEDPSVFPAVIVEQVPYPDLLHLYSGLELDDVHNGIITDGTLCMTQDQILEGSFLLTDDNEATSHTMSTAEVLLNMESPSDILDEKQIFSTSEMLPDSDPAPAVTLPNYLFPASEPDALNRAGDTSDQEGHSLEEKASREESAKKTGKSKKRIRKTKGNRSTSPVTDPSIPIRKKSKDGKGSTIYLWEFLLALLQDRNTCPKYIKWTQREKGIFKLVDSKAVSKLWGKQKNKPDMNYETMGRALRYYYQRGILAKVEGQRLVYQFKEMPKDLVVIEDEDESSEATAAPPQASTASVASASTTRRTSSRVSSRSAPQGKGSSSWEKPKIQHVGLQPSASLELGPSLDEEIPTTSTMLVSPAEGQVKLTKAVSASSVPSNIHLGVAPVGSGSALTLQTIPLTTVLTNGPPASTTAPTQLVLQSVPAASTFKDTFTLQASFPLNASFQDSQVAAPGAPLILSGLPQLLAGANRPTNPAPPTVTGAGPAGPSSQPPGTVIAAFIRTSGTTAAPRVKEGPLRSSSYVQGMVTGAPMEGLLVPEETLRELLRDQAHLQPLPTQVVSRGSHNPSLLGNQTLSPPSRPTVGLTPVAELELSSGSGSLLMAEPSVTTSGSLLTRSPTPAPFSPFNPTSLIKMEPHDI
Method in brief: as §1

ELK4 = target: T3, ELK4 (Homo sapiens, UniProt P28324-2 1-405); conditions: protein: recombinant; tags: N-terminal GST; dsDNA, one strand shown
T3 sequence: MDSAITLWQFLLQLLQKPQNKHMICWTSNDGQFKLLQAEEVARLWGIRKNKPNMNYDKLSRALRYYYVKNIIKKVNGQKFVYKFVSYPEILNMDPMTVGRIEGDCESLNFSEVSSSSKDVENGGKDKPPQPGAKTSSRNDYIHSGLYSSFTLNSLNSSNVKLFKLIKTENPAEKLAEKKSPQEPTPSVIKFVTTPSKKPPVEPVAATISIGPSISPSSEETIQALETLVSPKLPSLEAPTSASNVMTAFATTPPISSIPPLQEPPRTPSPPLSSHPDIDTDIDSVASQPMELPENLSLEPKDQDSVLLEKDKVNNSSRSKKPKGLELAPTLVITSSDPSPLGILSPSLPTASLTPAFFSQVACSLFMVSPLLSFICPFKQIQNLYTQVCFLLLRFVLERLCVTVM
Method in brief: as §1

ETV2 = target: T4, ETV2 (Homo sapiens, UniProt O00321 1-342); conditions: protein: recombinant; tags: N-terminal GST; dsDNA, one strand shown
T4 sequence: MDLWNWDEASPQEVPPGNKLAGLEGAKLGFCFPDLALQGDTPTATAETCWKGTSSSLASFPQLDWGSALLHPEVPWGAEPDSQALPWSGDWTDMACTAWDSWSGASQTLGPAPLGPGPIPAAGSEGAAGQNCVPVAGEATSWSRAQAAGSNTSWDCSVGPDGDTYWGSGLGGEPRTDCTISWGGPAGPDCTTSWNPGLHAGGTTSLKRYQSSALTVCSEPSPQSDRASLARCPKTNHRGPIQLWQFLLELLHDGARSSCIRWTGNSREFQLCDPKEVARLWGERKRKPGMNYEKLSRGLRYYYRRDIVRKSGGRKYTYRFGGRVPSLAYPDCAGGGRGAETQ
Method in brief: as §1

ELF3 = target: T5, ELF3 (Homo sapiens, UniProt P78545 1-371); conditions: protein: recombinant; tags: N-terminal GST; dsDNA, one strand shown
T5 sequence: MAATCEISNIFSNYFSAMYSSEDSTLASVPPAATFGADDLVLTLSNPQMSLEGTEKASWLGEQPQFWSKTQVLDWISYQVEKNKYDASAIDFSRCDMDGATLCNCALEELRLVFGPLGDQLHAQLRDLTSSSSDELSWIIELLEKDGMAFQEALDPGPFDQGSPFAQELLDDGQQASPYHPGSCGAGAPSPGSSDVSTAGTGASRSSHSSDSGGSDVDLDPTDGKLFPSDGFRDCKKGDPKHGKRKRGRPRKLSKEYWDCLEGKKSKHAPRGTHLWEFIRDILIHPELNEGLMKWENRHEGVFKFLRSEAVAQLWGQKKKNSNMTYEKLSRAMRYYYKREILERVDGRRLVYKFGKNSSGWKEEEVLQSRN
Method in brief: as §1

CRX = CRX (Homo sapiens, UniProt O43186 1-299); conditions: protein: recombinant; tags: N-terminal GST; dsDNA, one strand shown
CRX, sequence (O43186 whole entry): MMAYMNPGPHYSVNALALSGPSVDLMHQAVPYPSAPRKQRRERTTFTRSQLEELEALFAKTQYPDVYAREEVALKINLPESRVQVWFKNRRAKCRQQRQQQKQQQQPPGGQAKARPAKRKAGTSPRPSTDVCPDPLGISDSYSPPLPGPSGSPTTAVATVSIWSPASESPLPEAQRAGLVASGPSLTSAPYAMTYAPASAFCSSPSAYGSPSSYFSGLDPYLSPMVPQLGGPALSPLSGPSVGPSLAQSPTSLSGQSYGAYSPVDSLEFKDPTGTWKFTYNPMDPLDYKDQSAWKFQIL
Method in brief: as §1

ETV1 = ETV1 (Homo sapiens, UniProt P50549 1-477); conditions: protein: recombinant; tags: N-terminal GST; dsDNA, one strand shown
ETV1, sequence (P50549 whole entry): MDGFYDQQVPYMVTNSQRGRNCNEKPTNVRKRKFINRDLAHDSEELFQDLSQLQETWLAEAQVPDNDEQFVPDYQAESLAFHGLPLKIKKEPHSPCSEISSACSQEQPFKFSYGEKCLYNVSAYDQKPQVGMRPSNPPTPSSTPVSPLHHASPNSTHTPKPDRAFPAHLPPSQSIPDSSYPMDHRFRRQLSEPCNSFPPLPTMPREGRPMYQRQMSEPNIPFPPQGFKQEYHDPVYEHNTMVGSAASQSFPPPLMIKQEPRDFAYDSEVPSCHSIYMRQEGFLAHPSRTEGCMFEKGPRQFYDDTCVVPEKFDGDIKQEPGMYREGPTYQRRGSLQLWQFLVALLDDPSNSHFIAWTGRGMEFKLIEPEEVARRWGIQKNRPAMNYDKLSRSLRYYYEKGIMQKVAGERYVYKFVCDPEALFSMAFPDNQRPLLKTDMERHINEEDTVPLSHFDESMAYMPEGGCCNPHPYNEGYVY
Method in brief: as §1

## TGTTTG
FEV
  binding signal: 1.21 fold enrichment (6-mer frequency, TF over GST control)
ETV5
  binding signal: 1.23 fold enrichment (6-mer frequency, TF over GST control)
HSF1
  binding signal: 1.06 fold enrichment (6-mer frequency, TF over GST control)
SPIC
  binding signal: 1.29 fold enrichment (6-mer frequency, TF over GST control)
ELF4
  binding signal: 1.36 fold enrichment (6-mer frequency, TF over GST control)
ELK4
  binding signal: 1.38 fold enrichment (6-mer frequency, TF over GST control)
ETV2
  binding signal: 1.14 fold enrichment (6-mer frequency, TF over GST control)
ELF3
  binding signal: 1.46 fold enrichment (6-mer frequency, TF over GST control)
CRX
  binding signal: 1.08 fold enrichment (6-mer frequency, TF over GST control)
ETV1
  binding signal: 1.38 fold enrichment (6-mer frequency, TF over GST control)
